LRH-1 inv ag – LRH-1 (NR5A2) inverse agonists, primary screen, cell-based, luminescence, HEK293T, StAR-luciferase reporter; LRH-1 transfected, 24 h; AID 602396, 2012; actives 0.13% (n = 360,000); Nuclear receptor subfamily 5 group A member 2 (Homo sapiens), O00482; inhibition, % at 3.6 µM;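 active means inhibition above the mean inhibition of all tested compounds plus 3 SD, cut at about 73% in these data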;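 further: 0% = DMSO wells and 100% = reporter-only cells lacking LRH-1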
NCOA2 inhibitor – inhibition of GAL4-SRC2 driven luciferase reporter, primary screen, SRC2 inhibitor project, cell-based, luminescence | Nuclear receptor coactivator 2 (Homo sapiens), Q15596 | HEK293 GAL4-SRC2 luciferase reporter | inhibition, % at 9 µM | actives 0.17% (n = 370,000) | AID 651957, 2012;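 active means inhibition above the mean inhibition of all tested compounds plus 3 SD, set per campaign, cut at about 52% in these data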;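 further: 0% = DMSO treated cells and 100% = cells given Gossypol at 36 µM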
SRC1 inh – SRC1 coactivator transcriptional activity inhibitors, primary screen, cell-based, luminescence; inhibition, % at 3.6 µM; actives 0.12% (n = 360,000); Nuclear receptor coactivator 1 (Homo sapiens), Q15788; HEK293 GAL4-SRC1 luciferase reporter;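 active means inhibition above the campaign mean plus 3 SD, with each screening campaign given its own cutoff, cut at about 60% in these data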;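 further: 0% = DMSO treated cells and 100% = gossypol at 36 µM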
GalR3 antagonist – GalR3 antagonists in HEK293 cells, primary screen, cell-based, fluorescence readout. actives 0.44% (n = 360,000). inhibition, % at 3 µM. Galanin receptor type 3 (Homo sapiens), O60755. HEK293 GalR3-CNG cAMP membrane potential fluorescence; galR3 body fused to GalR1 C-terminus;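 active means inhibition above the screen-wide average plus 3 SD, cut at about 13% in these data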;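 further: forskolin and galanin both at EC90 stimulate the cells; cAMP rise reported by CNG channel membrane potential dye signal; 0% = forskolin plus galanin with DMSO and 100% = forskolin alone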
SRC3 inh – SRC3 coactivator transcriptional activity inhibitors, primary screen, cell-based, luminescence; HEK293 GAL4-SRC3 luciferase reporter; inhibition, % at 3.6 µM; actives 0.17% (n = 360,000);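 active means inhibition above a per-campaign cutoff, the mean of all compounds plus 3 SD, cut at about 60% in these data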;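 further: 0% = DMSO-treated cells and 100% = gossypol-treated cells at 36 µM; higher means less SRC3-driven luciferase light from the GAL4 reporter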
NR2F2 inh – NR2F2 transcriptional activity inhibitors, primary screen, cell-based, luciferase reporter, HEK293T, luminescence; AID 686940, 2013; COUP transcription factor 2 (Homo sapiens), P24468; HEK293T NGFI-A luciferase reporter; inhibition, % at 8.6 µM; actives 0.7% (n = 370,000);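 active means inhibition above a per-plate cutoff, mean inhibition of test wells between control levels plus 3 SD, cut at about 38% in these data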;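 further: cells cotransfected with COUP-TFII expression vector driving the NGFI-A reporter; 0% = median of COUP-TF2 test wells and 100% = reporter-only cells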
VP16 Luc counter – Gal4-VP16 luciferase reporter inhibitors, counter-screen for COUP-TFII antagonist project, cell-based, luminescence, HEK293. shares compounds with NR2F2 inh. inhibition, % at 8.5 µM. actives 25% (n = 2,500); in the data active means inhibition above about 13%
NR2F2 inh conf – NR2F2 transcriptional activity inhibitors, confirmation, cell-based, luciferase reporter, HEK293, triplicate. AID 687008, 2013. shares compounds with NR2F2 inh. actives 45% (n = 2,500). HEK293 NGFI-A luciferase reporter, luminescence. inhibition, % at 8.5 µM;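 active means mean inhibition over three repeats above a set limit taken from the earlier primary screen, cut at about 38% in these data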;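 further: 100% = cells given the luciferase reporter alone without the COUP-TF2 vector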
* hit, by the source's call; x = not tested or not shown; ! = not confirmed by another sample. Most compounds without a hit are left out; they make up all but 1.1% or so of the library.

SMILES	LRH-1 inv ag	NCOA2 inhibitor	SRC1 inh	GalR3 antagonist	SRC3 inh	NR2F2 inh	VP16 Luc counter	NR2F2 inh conf
CCOC(=O)[C@@]12CCCC=C1N(CCc1ccc(Cl)cc1)C(=O)[C@H]2CC(=O)N1CCCC1	x	8	x	x	x	44*	7	40*
CCN(CC)C(=O)CC[C@@H]1CC[C@]2(CCCN(Cc3nccs3)C2)O1	x	-12	x	x	x	-5	x	x
CCOC(=O)[C@@]12CCCC=C1N(CCc1ccc(Cl)cc1)C(=O)[C@H]2CC(=O)N1CCCCC1	x	-4	x	x	x	30	x	x
Cc1ccc(-c2csc(N3CCN(CCCn4c(-c5ccncc5)nc5ccccc54)CC3)n2)cc1	-26	0	-5	3	1	53*	1	29
Cc1c(/C(O)=C2/C(=O)C(=O)N(CCN3CCOCC3)C2c2ccccn2)cnn1-c1ccccc1 (stereo unspecified)	83*	80*	84*	-2	85*	100*	31*	39*
O=C(NCC(c1ccco1)N1CCCC1)c1ccc(Cl)c(S(=O)(=O)N2CCc3ccccc32)c1 (stereo unspecified)	16	25	21	87*	30	66*	7	50*
NC(=O)c1c(N)[nH]c(C(=O)c2ccccc2)c1-c1ccccn1	x	x	x	x	x	-2	x	x
COc1ccccc1NS(=O)(=O)c1ccc(C)c(NC(=O)c2ccc(S(=O)(=O)N3CCCCCC3)cc2)c1	-20	14	13	-9	26	41*	2	29
COc1cc(C(=O)O[C@H]2C/C(C)=C/CC[C@]3(C)O[C@@H]3C(O)C2C(C)C)cc(OC)c1OC (stereo partly specified)	13	-1	-11	-3	1	3	x	x
CC(C)(C)C(=O)Nc1ccc(N2CCN(c3ccc(C(F)(F)F)cn3)CC2)nc1	-9	11	2	-4	6	0	x	x
O=C(Nc1cccnc1)c1ccc(CN2CCc3ccccc3C2)cc1	8	25	2	0	-20	42*	-14	10
CCN1/C(=C/C(C)=C/c2sc3ccccc3[n+]2CC)Sc2ccccc21	77*	-8	39	-5	70*	72*!	26*	74*
CC1=C/C(=N\NC(=S)Nc2cccnc2)CC(C)(C)C1	-19	3	-37	4	-48	39*	-16	3
CCOc1cc(C2C(C(=O)N3CCCCC3)=C(C)NC3=C2C(=O)CC(C)(C)C3)ccc1O (stereo unspecified)	-14	-13	-12	-3	1	-4	x	x
O=C(c1ccncc1)c1ccc(N2CCN(C3CC(=O)N(Cc4cccs4)C3=O)CC2)cc1 (stereo unspecified)	14	28	14	-6	1	38*	3	23
O[C@H]1C[C@H](c2ccc(Cl)cc2)N(Cc2cccs2)C[C@@H]1n1cc(-c2ccc(F)cc2)nn1	-8	-28	3	-5	-18	-1	x	x
COc1ccc(-n2c(C)cc(-c3cn4cccc(C)c4n3)c2C)cc1	3	-40	1	-8	-15	7	x	x
COc1cc(C=c2c3ccccc3n3c2cc(-c2ccccc2)[n+]3C)cc(OC)c1OC	10	-3	-9	-5	13	38*	-1	7
COc1cccc(-c2ccc(CC[C@H]3O[C@H]4CC[C@H](CO)O[C@H]4C[C@H]3NS(C)(=O)=O)cc2)c1	x	-12	x	x	x	-22	x	x
COc1ccc2c(c1)CNC2CS(=O)(=O)NCc1ccc(F)cc1 (stereo unspecified)	x	6	x	x	x	-10	x	x
CCOc1ccc(C(=O)CCC(=O)Nc2ccc(C)c(S(=O)(=O)N3CCCCC3)c2)cc1	7	-11	1	0	11	-9	x	x
CCOc1ccc(-n2c(SCC(=O)Nc3ccc(S(=O)(=O)Nc4nccs4)cc3)nnc2-c2ccccc2)cc1	x	-4	x	x	x	14	x	x
CCCN(CC1CC1)C(=O)c1oc(=O)c2ccccc2c1-c1ccc(C)cc1	x	21	x	x	x	26	x	x
CC1(C(=O)Nc2ccccc2)CCN1C(=O)C1(c2ccc(Cl)cc2)CC1 (stereo unspecified)	-21	6	7	1	-17	76*	4	14
Cc1ccccc1C(=O)N1CCN(c2ccc(NC(=O)c3ccc4c(c3)OCCO4)cc2)CC1	35	41	35	0	40	68*	10	58*
SMILES	LRH-1 inv ag	NCOA2 inhibitor	SRC1 inh	GalR3 antagonist	SRC3 inh	NR2F2 inh	VP16 Luc counter	NR2F2 inh conf
CCCCCC(=O)N(O)C1CC(=O)N(c2ccccc2)C1=O (stereo unspecified)	-25	4	3	-1	14	41*	-4	36
O=C(O)c1ccc(N/N=C/c2ccncc2)cc1	-50	-9	-4	-10	-29	-17	x	x
COCCCN1C(=O)[C@H](CC(=O)N2CCOCC2)[C@]2(C(=O)OC)CCCCC=C12	x	-2	x	x	x	4	x	x
CN(C)c1ccc(-c2ccnc3c2CC(C)(C(=O)NCc2ccco2)O3)cc1 (stereo unspecified)	27	14	3	-7	-8	49*	-10	12
COc1ccccc1N(C)S(=O)(=O)c1ccc(C(=O)Nc2nc(C)cs2)cc1	4	20	9	-8	15	40*	-10	12
OCCCNc1ncnc2scc(-c3ccc(Cl)cc3)c12	15	51	50	-10	39	38*	0	14
CC(C)(C)C(=O)NC1CCCCN(Cc2cccc(Cl)c2)C1=O (stereo unspecified)	x	25	x	x	x	13	x	x
Cc1ccc2c(c1)nnn2C1CCN(S(=O)(=O)c2ccc(C(=O)N3C(C)CCCC3C)cc2)CC1 (stereo unspecified)	9	27	19	-2	28	42*	8	55*
CC1CC(C)(C)Nc2ccc(OC(=O)c3ccco3)cc21 (stereo unspecified)	6	58*	-5	-4	20	45*	18*	36
C[C@H]1[C@H](N(Cc2ccccc2)Cc2ccccc2)CC[C@@]23CCCN2C(=O)CCC[C@@H]13	x	x	x	x	x	7	x	x
COC(=O)[C@]12C[C@H](CC(=O)NCCCCc3ccccc3)C(=O)N(Cc3ccco3)C1=C[C@H](C(C)(C)C)O[C@@H]2C	x	-5	x	x	x	-9	x	x
Cc1ccc(CNC(=O)O[C@H]2CC[C@@]34CCCN3C(=O)CCC[C@H]4C2)o1	x	x	x	x	x	-8	x	x
O=C(Nc1ccccc1F)c1ccncc1	-2	-6	-11	-3	1	-2	x	x
Cc1cc(NC(=O)COC(=O)CCC(=O)c2ccc(F)cc2)no1	-6	4	-3	0	18	14	x	x
